# Source: PubChem BioAssay AID488969 (Vanderbilt High Throughput Screening Facility, 2010)
# The full ranking holds about 110,000 compounds; the median of “z-score” is about -0.1, and the highest 2% start at about 2. The sample as a whole holds a higher share of the highest values than the screen did. Activity calls are given as the source filed them.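 Rule for the calls: active = z-score in the third read window above 3 or below -3; inactive = the rest.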
# Target: Metabotropic glutamate receptor 8 (Rattus norvegicus) (UniProt P70579)
# Test: rat mGluR8 modulators via GIRK flux, primary screen, cell-based, thallium flux, HTS (AID 488969)
# Details: HEK293 rat mGluR8, GIRK (G protein-gated inwardly rectifying potassium channel) thallium flux, FluoZin2; at 10 µM; stronger effect = higher value; submaximal glutamate (EC20) added with thallium
# Chain of Metabotropic glutamate receptor 8 (Rattus norvegicus) (P70579 whole entry, looked up): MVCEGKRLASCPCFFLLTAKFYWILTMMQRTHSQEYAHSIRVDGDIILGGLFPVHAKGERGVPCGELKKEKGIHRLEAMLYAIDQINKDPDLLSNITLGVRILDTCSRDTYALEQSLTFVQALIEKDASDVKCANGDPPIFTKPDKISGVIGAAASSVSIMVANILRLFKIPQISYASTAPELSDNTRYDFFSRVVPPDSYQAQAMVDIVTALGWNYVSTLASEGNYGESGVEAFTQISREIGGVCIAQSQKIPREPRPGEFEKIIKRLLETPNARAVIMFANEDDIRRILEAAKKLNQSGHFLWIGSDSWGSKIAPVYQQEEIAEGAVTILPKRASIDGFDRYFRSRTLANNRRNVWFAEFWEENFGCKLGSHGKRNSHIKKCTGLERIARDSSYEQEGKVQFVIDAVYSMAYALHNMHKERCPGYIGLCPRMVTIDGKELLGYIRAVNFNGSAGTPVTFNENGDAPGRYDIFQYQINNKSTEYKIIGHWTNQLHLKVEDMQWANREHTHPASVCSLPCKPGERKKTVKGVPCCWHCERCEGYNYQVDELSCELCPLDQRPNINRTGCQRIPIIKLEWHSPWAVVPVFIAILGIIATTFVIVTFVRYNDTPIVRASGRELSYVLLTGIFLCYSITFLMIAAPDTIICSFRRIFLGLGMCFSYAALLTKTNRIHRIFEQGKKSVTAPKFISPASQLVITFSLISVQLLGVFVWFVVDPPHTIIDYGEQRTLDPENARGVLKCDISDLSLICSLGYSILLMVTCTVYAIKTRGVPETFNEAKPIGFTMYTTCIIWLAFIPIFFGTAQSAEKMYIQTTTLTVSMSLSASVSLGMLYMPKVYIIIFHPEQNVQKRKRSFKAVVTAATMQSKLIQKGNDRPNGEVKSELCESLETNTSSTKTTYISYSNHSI
row,SMILES,z-score
1,CCn1c(COc2ccccc2)nnc1SCc1ccc(C#N)cc1,-0.725
2,O=C(O)CN1C(=O)C2(OCCCO2)c2ccccc21,0.0511
3,Cc1nn(-c2ccccc2)c(N2CCCC2)c1/C=N/NC(=S)Nc1ccccc1C(F)(F)F,0.583
4,O=c1c(CN2CCN(Cc3ccccc3)CC2)coc2ccc(Cl)cc12,-0.714
5,COc1cccc(C2c3c(oc4ccc(F)cc4c3=O)C(=O)N2CCN2CCOCC2)c1OC (stereo not drawn),-0.574
6,O=C(O)CCC(=O)NC1CCCCCCC1,3.34 (active)
7,COc1ccccc1N(CC(=O)Nc1ccccc1C(=O)NC(C)C)S(C)(=O)=O,-0.955
8,CC1(C)Cc2ccccc2C(/C(=N\Nc2cccc(Cl)c2)C(N)=O)=N1,3.23 (active)
9,CN(C)CCNc1oc(-c2cccc(Cl)c2)nc1C#N,2.54
10,O=C(Nc1nnc(-c2cccs2)o1)c1ccco1,-0.203
11,CC(C)c1ccc2occ(-c3nn[nH]n3)c(=O)c2c1,3.29 (active)
12,Cc1ccc(C(=O)Nc2nnc(-c3ccco3)o2)cc1C,0.973
13,COc1ccc(S(=O)(=O)N(CC(=O)N2CCN(c3ccccc3)CC2)c2ccccc2)cc1,2.25
14,COc1cc(/C=C2/SC(=S)NC2=O)ccc1OS(=O)(=O)c1ccc(C)cc1,-2.12
15,O=C(CC1Oc2ccccc2NC1=O)NC1CC1 (stereo not drawn),2.19
16,CCCCOc1nc(N)nc(-c2ccccc2)n1,-0.634
17,O=C(CSc1ccc(-c2ccc(F)cc2)nn1)NCc1ccco1,-0.746
18,COc1cc(CNCC(C)C)cc(Br)c1OCC(=O)Nc1ccccc1,2.21
19,C=CCn1c(=N)n(CC(=O)OCC)c2ccccc21,0.534
20,O=C(CN(C(=O)c1cccc([N+](=O)[O-])c1)C1CCCCC1)Nc1ccc(Cl)c([N+](=O)[O-])c1,-0.137
21,COc1cccc2cc(C(=O)n3ccc(C)n3)c(=O)oc12,-1.33
22,CN1CCC/C1=C/C=C1\SC(=S)NC1=O,2.4
23,CS(=O)(=O)c1ccc2nc(NC(=O)Nc3cccc(Cl)c3)sc2c1,0.135

row,SMILES,z-score
1,CCS(=O)(=O)c1nc2ccccc2n1CC(=O)N1CCOCC1,0.0592
2,CNC(=S)N1CCN(c2ccc(OC)cc2)CC1,8.68 (active)
3,NC(=O)c1cccnc1Nc1ccccc1Cl,-0.423
4,Cc1c(NC(=O)C(=O)/C=C(\O)c2ccc(Br)cc2)c(=O)n(-c2ccccc2)n1C,-0.237
5,O=C1CCSc2ccc(Cl)cc2N1Cc1ccc(Cl)cc1,-0.366
6,Cc1cc(NC(=S)NC(=O)c2ccccc2)ccc1-c1cc2ccccc2oc1=O,-0.165
7,OC1(c2ccc(OC(F)F)cc2)CSC(=Nc2cccnc2)N1C1CC1 (stereo not drawn),-0.02
8,CCOC(=O)C1CCN(c2c(Nc3ccc4c(c3)OCCO4)c(=O)c2=O)CC1,-0.277
9,CCc1cc2c(=O)c(-c3cnn(-c4ccccc4)c3)c(C)oc2cc1OCC(=O)Nc1ccc(F)c(F)c1,0.0216
10,O=C(CSc1nc(-c2cccs2)cc(C(F)(F)F)n1)NCc1ccccc1,-0.654
11,COc1cc2c(cc1OC)C(C(=O)NCCN1CCOCC1)C1c3ccccc3CCN1C2=O (stereo not drawn),-1.12
12,C/C(=N\NC(=O)c1ccccc1)c1ccc(-n2ccnc2)cc1,2.25
13,Cc1cccc(C)c1Oc1nc(-c2ccccc2)ncc1S(=O)(=O)c1ccccc1,-0.0101
14,O=C(NCc1ccncc1)C1CCCN(S(=O)(=O)Cc2ccccc2)C1 (stereo not drawn),-0.193
15,Cc1ccsc1/C=N/n1c(-c2ccccn2)n[nH]c1=S,-0.121
16,COc1ccc(OC)c(CN(CCCN2CCOCC2)S(=O)(=O)c2ccc(NC(C)=O)cc2)c1,-0.129
17,CNc1ccc(Br)cc(C(=O)/C=C/c2ccc(OC)cc2)c1=O,0.019
18,O=C1c2ccccc2C(=O)c2c1ccc(C(=O)N1CCCCC1)c2NCCO,0.68
19,Cc1cc(Cl)ccc1NC(=S)NCc1ccc(Cl)cc1,0.0662
20,COc1cc2[nH]c(=S)nc(NCC3CCCO3)c2cc1OC (stereo not drawn),0.919
21,O=C(COc1ccc(Cl)cc1)Nc1nnc(-c2ccc3c(c2)CCCC3)o1,-0.441
22,O=C(O)CCCCCN1C(=O)/C(=C/c2ccncc2)SC1=S,-0.0629
23,CC(C)Cn1cnc2sc3c(c2c1=N)CCCC3,3.07 (active)

row,SMILES,z-score
1,CCOC(=O)C1CCCN(Cc2cccs2)C1 (stereo not drawn),-0.137
2,CCOc1ccc(-c2nnn(CC(=O)NCc3ccco3)n2)cc1,0.0502
3,COc1cc(OC)c(-c2cc(C(=O)O)ccc2OC)c(OC)c1,-0.305
4,O=C(Nc1nc(=O)c2ccccc2s1)c1ccc(Cl)cc1,14.9 (active)
5,C=CCc1cccc2cc(C(=O)N(C)C)c(=O)oc12,0.176
6,Cc1c(NC(=O)/C(C#N)=C/c2cccs2)c(=O)n(-c2ccccc2)n1C,0.559
7,CN(CCOC(=O)C1c2ccccc2Oc2ccccc21)C(C)(C)C,0.442
8,Fc1ccc(CNC(=S)Nc2ccc(Cl)cc2Cl)cc1,0.134
9,Cc1sc2nc(SCC(=O)NCc3ccco3)n(Cc3ccccc3)c(=O)c2c1C,-0.304
10,CCc1ccccc1NC(=S)N1CCC(C(=O)c2ccc(F)cc2)CC1,0.202
11,Cc1cc(CC(C)C)n(-c2nc3ccccc3c(=O)n2OCc2ccccc2)n1,0.802
12,Cc1ccc(NC(=O)CN2C(=O)C3CCCCN3C(=O)c3ccccc32)cc1 (stereo not drawn),0.0289
13,O=C(COc1ccc(S(=O)(=O)NC2CCCCC2)cc1Cl)Nc1ccc2c(c1)OCO2,0.2
14,Cc1ccc(C2C3=C(NCCN=C3c3ccccc3)C(=O)N2c2ccccc2)cc1 (stereo not drawn),3.18 (active)
15,CS(=O)(=O)N1CCN(C/C=C/c2ccccc2)CC1,-0.0638
16,CC(C)(C)NC(=O)COC(=O)/C=C/c1ccc(F)cc1,-0.0768
17,O=C(/C=C/c1ccccc1)NC(NC(=S)Nc1ccc(Cl)cc1Cl)C(Cl)(Cl)Cl (stereo not drawn),0.717
18,O=C(NCc1nnc(SCC(=O)N2CCCCCC2)o1)c1ccco1,-0.474
19,COc1ccc2nc(NC(=S)N(C)C)sc2c1,14.8 (active)
20,CCOc1ccc(C(=O)Nc2ccc3c(c2)OCCO3)cc1OC,-0.705
21,O=C(Nc1ccc(Cl)cc1)N1CCCN(Cc2ccccc2F)C1,-0.218
22,CN(C1CCCCC1)S(=O)(=O)c1ccc(S(=O)(=O)N2CCN(CCC#N)CC2)cc1,0.242
23,O=C(COC(=O)c1cn(-c2ccccc2)nc1-c1ccccc1)c1ccc([N+](=O)[O-])cc1,-0.413

row,SMILES,z-score
1,CCCCN(CCCC)S(=O)(=O)c1ccc2[nH]c(=O)[nH]c2c1,-0.144
2,O=Cc1cn(-c2ccccc2)nc1-c1ccc2c(c1)OCCO2,-1.11
3,COC(=O)c1ccc(NC(=O)CNCc2ccncc2)cc1,-0.143
4,CCOC(=O)c1c(C)c(C(=O)Nc2cc(OC)ccc2OC)c(C)n1CC,-0.853
5,C=CCn1c(Cc2cccs2)nnc1SCC(=O)c1ccc2ccccc2c1,-0.708
6,Cc1cccc(-n2c(-c3csc(C(C)C)c3)n[nH]c2=S)c1,2.87
7,Cc1cc(NC(=O)CSc2nc3ccccc3n2CC(=O)N2CCCCC2)no1,0.0584
8,C/C(CC(=O)Nc1ccccn1)=N\NC(=O)c1ccc2ccccc2c1,-0.53
9,O=C(CCCN1C(=O)C2CCCCN2C1=O)N1CCN(c2ccc([N+](=O)[O-])cc2)CC1 (stereo not drawn),0.169
10,Cc1c([N+](=O)[O-])c([N+](=O)[O-])nn1CC(=O)N1CCCCC1,-0.199
11,CCOc1ccc(C(=O)C(c2ccccc2)N2CCOCC2)cc1 (stereo not drawn),-0.418
12,COc1ccc(CN2CCNC(=O)C2CC(=O)O)cc1OC (stereo not drawn),3.61 (active)
13,CN(C)S(=O)(=O)c1ccc(C(=O)Nc2ccccc2OC(F)(F)C(F)F)cc1,-0.525
14,OCCN(CCO)CC(O)COCCC12CC3CC(CC(C3)C1)C2 (stereo not drawn),0.239
15,CC(/C=N/n1c(-c2cc(C)[nH]n2)n[nH]c1=S)=C\c1ccccc1,-0.302
16,S=c1[nH]nc(-c2ccco2)n1/N=C/c1ccc(Cl)c(Cl)c1,1.59
17,CCN(CC)CCn1c(=S)[nH]c2cc(Cl)ccc2c1=O,1.41
18,N#Cc1ccccc1NC(=O)CNc1ccc(Cl)c(C(F)(F)F)c1,2.38
19,CC(/C=N/n1c(-c2ccco2)n[nH]c1=S)=C\c1ccco1,0.1
20,O=C(O)CCC(=O)NC1CCCCC1NC(=O)CCC(=O)O (stereo not drawn),2.2
21,O=C(NCC1CCCO1)c1cccc(F)c1 (stereo not drawn),0.371
22,CCC(CC)c1nnc(NC(=O)c2ccc3ccccc3n2)s1,11.4 (active)
23,CCCn1cc(NC(=O)c2cc(-c3ccccc3)on2)cn1,13 (active)

row,SMILES,z-score
1,CC(=O)Nc1ccc(SCC(=O)c2cc(C)n(CC(F)(F)F)c2C)cc1,0.0826
2,CCOC(=O)C1=C(C)Nc2sc(C(=O)c3ccc(C)cc3)c(N)c2C1c1ccc(C(=O)OC)cc1 (stereo not drawn),-0.284
3,Cc1ccc2nc(NC(=O)c3ccc(NS(=O)(=O)c4cccs4)cc3)sc2c1,0.062
4,COc1cc(C(=O)Nc2ccc(S(=O)(=O)NC(C)(C)C)cc2)cc(OC)c1OC,-0.258
5,Cc1cc(C)c(S(=O)(=O)c2ccccc2)c(OC(=O)c2c(Cl)cccc2Cl)n1,-0.286
6,CC(C)c1cc(C(F)(F)F)n2nc(C(=O)Nc3ccc4c(c3)OCO4)cc2n1,4.57 (active)
7,COc1ccc(NC(=O)C(=O)N/N=C/c2cc(C)n(-c3cccc(Cl)c3Cl)c2C)c(OC)c1,-0.134
8,Fc1ccc(NC(=S)N2CCCC2)cc1,-0.0754
9,OC(CNCc1ccco1)Cn1c2ccc(Br)cc2c2cc(Br)ccc21 (stereo not drawn),0.138
10,Cc1ccc(OCC(=O)c2ccc3c(c2)CCCC3)cc1C,-0.12
11,CCOc1[nH]n(-c2ccc(Cl)cc2)c(=O)c1C=Nc1ccc(Cl)cc1,3.26 (active)
12,Cc1ccc(NC(=O)CSc2nccn2Cc2ccccc2)cc1C,-0.465
13,CCOC(=O)C1CCN(C(=O)c2ccccc2Oc2ccccc2)CC1,-0.386
14,Cc1cccc(/C(N)=N/OC(=O)c2ccc(Cl)cc2Cl)c1,-0.137
15,O=C(Nc1nnc(-c2ccc3c(c2)CCCC3)o1)C1CCCCC1,-0.309
16,COc1ccc(C(=O)c2c(C)c3cc(C)ccc3n2CC(O)CN2CCOCC2)cc1 (stereo not drawn),-0.197
17,C=CCc1c(C)nc(C)nc1N/N=C/c1ccccc1O,2.25
18,Cc1ccc2c(c1)c1c(n2CC(O)Cn2c(C)nc3ccccc32)CCCC1 (stereo not drawn),-0.427
19,CC(C)CNC(C(=O)Nc1ccc([N+](=O)[O-])cc1Br)c1ccccc1 (stereo not drawn),-0.337
20,CCCCC(=O)Nc1ccccc1C(=O)N1CCOCC1,0.0261
21,Cc1cc2c(cc1C)NC(=O)CC(C(F)(F)C(F)(F)C(F)(F)F)=N2,-0.139
